Among all 2,300 compounds or so, about 1,200 (52%) were called active. About 34% were inconclusive and are not listed. Calls come from the whole dose curve; as a rule, active = well fitted inhibition curve with a large enough effect; inconclusive = small, poorly fitted or top-dose-only effect, or effect the other way; inactive = no such curve, though single readings can be large or run the other way. So high a share suggests a set chosen from earlier hits. The list shows a part of the results.
test: Confirmation screen for delayed death inhibitors of the malarial parasite plastid, 48 hour incubation; note: nearly all actives have a fitted effect of over 65% in size; details: P. falciparum-infected erythrocytes, luciferase growth; series mostly up to 28.7 µM; activity change, negative = inhibition: at the top concentration
How it was run: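 Single-generation (48 h, 37 C) exposure of integrated firefly luciferase-reporter P. falciparum in red cells, 0.1% parasitemia at 2% hematocrit, Albumax-supplemented RPMI. Falling luciferase signal marks parasite growth inhibition.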
% is set by controls: 0 for no effect and ±100 for the full control effect; potency is the fitted concentration of half-maximal effect.

Compound | Potency | activity change, negative = inhibition
COc1cccc(NC(=O)C2CCN(S(=O)(=O)c3ccc4[nH]c(=O)oc4c3)CC2)c1 |  | -27.8% (inactive)
Fc1cccc(CNc2ncnc3ccc(-c4ccc5c(c4)OCO5)cc23)c1 | 10 µM (active) | 
COc1cc(/C=C2/CCC/C(=C\c3cc(O)c(OC)c(Cl)c3)C2=O)cc(Cl)c1O | 11.2 µM (active) | 
CC(=O)N1CCCN(C(=O)c2cc(COc3c(F)cccc3F)on2)CC1 |  | -13.9% (inactive)
CCC(=O)NCCc1cc2ccc(C)cc2[nH]c1=O |  | -7.04% (inactive)
COc1cc(C(=O)Nc2ccc(S(=O)(=O)Nc3cc(C)on3)cc2)cc(OC)c1OC |  | 3.18% (inactive)
COc1cccc(NC(C)C(=O)Nc2cc([N+](=O)[O-])ccc2Cl)c1 (centres undefined) | 3.16 µM (active) | 
COc1ccc(S(=O)(=O)N2CCCCCC2)cc1C(=O)N(C)CC(=O)Nc1cc(C)ccc1C | 7.94 µM (active) | 
O=C(/C=C/c1cccs1)Nc1sc2c(c1C(=O)O)CCCC2 |  | -4.46% (inactive)
Cc1cccc(N/N=C(\C(N)=O)C2=NC(C)(C)Cc3ccccc32)c1 | 4.47 µM (active) | 
CN1CCN(C(=O)CCN2C(=O)/C(=C\c3ccc(Cl)cc3)SC2=S)CC1 |  | -20.3% (inactive)
COc1ccccc1-n1c(SCC(=O)Nc2cc(C)on2)nc2c([nH]c3ccccc32)c1=O | 8.91 µM (active) | 
CCN(CC)S(=O)(=O)c1ccc(N2CCOCC2)c(NC(=O)C2CSC3(C)CCC(=O)N23)c1 (centres undefined) | 14.1 µM (active) | 
COc1ccccc1/C=C/C(=O)/C=C/c1ccccc1O | 1.41 µM (active) | 
COc1cccc2cc(C(=O)NCc3ccc(Cl)cc3)c(=N)oc12 |  | -13.6% (inactive)
Cc1ccc(OCCSCc2nnc(NC(=O)Nc3cccc(Cl)c3)s2)cc1 | 2.82 µM (active) | 
Cc1c(OCC(=O)NCc2cccnc2)ccc2c3c(c(=O)oc12)CCCC3 | 10 µM (active) | 
COc1cc2cc(CN(CCc3ccccc3C)C(=S)NCCCN3CCOCC3)c(=O)[nH]c2cc1OC | 7.94 µM (active) | 
CCC1=C/C(=C/c2sc3ccccc3[n+]2CC)CC(C)(C)C1 | 5.62 µM (active) | 
Cc1ccc(C(=O)C(C(=O)/C=C/c2ccccc2)=C2SCCCS2)cc1 | 14.1 µM (active) | 

Compound | Potency | activity change, negative = inhibition
Cc1ccccc1NC(=O)CCCn1nc(C)c2c(C)n(-c3ccccc3)nc2c1=O | 10 µM (active) | 
Cc1ccc(Cl)cc1N1CCN(c2cccc[n+]2C)CC1 | 3.16 µM (active) | 
COC(=O)c1ccc(CNCC(=O)Nc2ccc(C(=O)OC)cc2)cc1 |  | -23.3% (inactive)
Clc1ccc2nnnc(-c3ccccc3)c2c1 | 3.98 µM (active) | 
CSc1ccccc1NC(=O)CN1CCN(S(=O)(=O)c2ccccc2[N+](=O)[O-])CC1 | 14.1 µM (active) | 
NC(=O)C1CCN(c2nc(C3CC3)nc3c2nnn3Cc2ccccc2Cl)CC1 | 4.47 µM (active) | 
CCCCCNc1nc2sc3c(c2c(=O)n1-c1cccc(Cl)c1)CCN(C)C3 | 7.08 µM (active) | 
CCCc1nnc(NC(=O)c2nc(S(=O)(=O)Cc3cccc(C)c3)ncc2Cl)s1 |  | -23.9% (inactive)
Cn1c2ccccc2c(=O)c2ccc(C#Cc3ccc(N)cc3)cc21 | 12.6 µM (active) | 
O=C(Nc1ccc(F)cc1F)c1ccc2c(c1)[nH]c(=O)n2Cc1ccc(F)cc1 | 12.6 µM (active) | 
Cn1nc(C(F)(F)F)c(C(=O)Nc2ccc(F)cc2F)c1Sc1ccc(C(F)(F)F)cc1 | 12.6 µM (active) | 
C=CCNC(=O)c1onc(CSc2ccccc2CC)c1C(=O)O |  | -13.2% (inactive)
Cc1nn(Cc2c(Cl)cccc2Cl)c(C)c1NC(=O)c1cc(C(C)C)on1 | 12.6 µM (active) | 
Cc1cc(C)cc(NC(=O)c2cccnc2)c1 |  | -20.6% (inactive)
Cc1c(C)n2c(SCC(=O)Nc3ccc4c(c3)OCCO4)nnc2[nH]c1=O | 4.47 µM (active) | 
Cc1cccc(NC(=O)CSc2nc3ccccc3nc2N2CCCCC2)c1 | 11.2 µM (active) | 
Cc1nn(C)c(C)c1C(C)NC(=O)c1ccc(OC2CCN(Cc3ccccn3)CC2)cc1 (centres undefined) |  | -41.6% (inactive)
CN1CCN(c2ccccc2NC(=O)c2cccc(OCc3ccccc3)c2)CC1 | 7.94 µM (active) | 
COc1ccc(Cc2nc3ccc(C(=O)NCCc4ccccn4)cc3o2)cc1OC | 14.1 µM (active) | 
CC(C)(C)Nc1nc(Cl)nc(NC2CCCCC2)n1 | 14.1 µM (active) | 

Compound | Potency | activity change, negative = inhibition
CS(=O)(=O)N1CCN(c2ccc(NC(=O)c3ccc([N+](=O)[O-])o3)cc2)CC1 | 11.2 µM (active) | 
CCOC(=O)C(Cc1ccccc1)C(=O)Nc1cccc2ccccc12 (centres undefined) | 3.98 µM (active) | 
O=C(Nc1ccccc1C(F)(F)F)N1CCN(c2ccc3nnc(-c4ccc(F)cc4)n3n2)CC1 | 7.08 µM (active) | 
CCn1c(/C=C/N(C(C)=O)c2ccccc2)[n+](CC)c2ccc(Cl)cc21 | 2.82 µM (active) | 
O=C(O)c1nn(CCOc2ccc(Cl)cc2Cl)c(=O)c2ccccc12 |  | -10% (inactive)
Cc1ccc(C(=O)OCc2nc(N)nc(Nc3ccccc3C)n2)cc1 | 12.6 µM (active) | 
CNC(=S)N(CCc1c(C)[nH]c2ccc(Cl)cc12)Cc1cccnc1 | 14.1 µM (active) | 
CCC(=O)c1ccc(OCC(O)CNC(C)c2ccccc2)cc1 (centres undefined) | 11.2 µM (active) | 
OC(c1cc(C(F)(F)F)nc2c(C(F)(F)F)cccc12)C1CCCCN1 (centres undefined) | 0.0447 µM (active) | 
COc1ccc(Nc2nnc(-c3ccccc3)c3ccccc23)cc1C(=O)N1CCCCC1 | 7.94 µM (active) | 
O=C(COC(=O)c1ccc(O)cc1O)Nc1ccc2ccccc2c1 |  | 34.1% (inactive)
CC[C@@H]1CC=C[C@H]2[C@H]1C(=O)N(Cc1ccccc1)[C@H]2c1ccoc1 | 7.08 µM (active) | 
Cc1ccc(NS(=O)(=O)c2ccc(-c3cnc(C4CC4)o3)cc2)c(C)c1 | 5.01 µM (active) | 
CCOC(=O)C1CCN(c2cc3c(cc2NC(=O)c2ccccc2Cl)n(C)c(=O)n3C)CC1 | 11.2 µM (active) | 
O=C(CC(c1ccccc1)c1cc(Br)ccc1O)NCCN1CCOCC1 (centres undefined) | 12.6 µM (active) | 
COC(=O)C1=CN(Cc2ccc(F)cc2)C=C(C(=O)OC)C1c1ccc(O)c(OC)c1 | 11.2 µM (active) | 
Cc1ccnc(NCc2ccc(Cl)cc2)c1 |  | 18% (inactive)
O=C(O)CCNS(=O)(=O)c1cccc(Br)c1 |  | -11.5% (inactive)
N#Cc1ccccc1S(=O)(=O)N1CCC(C(=O)NCc2ccccc2CN2CCCC2)CC1 | 12.6 µM (active) | 
